Assay results: PubChem BioAssay
Inconclusive results are not listed. Active and inactive are the calls of the source. Unless noted, how the calls were made is not given here.

How the values were obtained:
[1] = stimulators of insulin release from INS-1E, primary screen, cell-based, 5 mM glucose, NPC library (AID 1117329;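 active means compound raises insulin release from rat beta cells at 5 mM glucose, no numeric limit stated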); details: rat INS-1E insulin secretion, at 10 µM, stronger effect = higher value
[2] = growth inhibition of GSK3B-pretreated HCT116 cells – cell-based, CellTiter-Glo, 0.2 to 20 µM (AID 1117336;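 active means compounds lowering colon cancer cell viability after pretreatment blocking the GSK3B kinase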); details: HCT116 viability after GSK3B inhibitor, at 20 µM, stronger effect = higher value
[3] = inhibition of endothelial tube formation, primary screen, imaging, VEGF stimulated, CD31 staining, tube area, NPC library (AID 1117340;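 active means compound that reduces growth-factor-driven endothelial tube area in a mixed cell culture, no cutoff stated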); details: VEGF-stimulated ADSC/ECFC co-culture, at 10 µM, stronger effect = higher value
[4] = glucagon-like peptide 1 release enhancers, primary assay, NCI-H716 cell line, NPC library (AID 1117341;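 active means compound raises GLP1 secretion from the human gut endocrine cells, with no numeric limit stated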); details: NCI-H716 cells, at 10 µM, stronger effect = higher value
[5] = HCT116 colon cancer cell growth inhibition, primary screen, CellTiter-Glo luminescence, NPC library (AID 1117342;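 active means compounds that lower survival of HCT116 colon cancer cells in the luminescence readout, no numeric limit stated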); details: at 20 µM (top of the series)
[6] = CellTiter-Glo luminescent readout of SW480 viability loss, NPC library primary (AID 1117343;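 active means compounds that lower viability of the colon cancer cells in the luminescence readout, with no numeric limit stated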); details: CellTiter-Glo luminescence; at 20 µM (top of the series)
[7] = decreased DLD-1 cellular survival, CellTiter-Glo luminescent readout, NPC compound collection, primary HTS (AID 1117346;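 active means compounds that lower survival of DLD-1 colon cancer cells in the luminescence readout, no cutoff given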); details: DLD-1 viability, CellTiter-Glo luminescence; at 20 µM (top of the series)
[8] = modulation of C. elegans fzo-1 (AID 1259413);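 further: fzo-1 mutant C. elegans worms in liquid wells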; details: C. elegans fzo-1 modulator screen, mean read-out; stronger effect = higher value
[9] = growth inhibition of DIPG glioma cells, dose response, cell-based, JHH-DIPG-1, MIPE4.0, CellTiter-Glo, qHTS (AID 1347062; cut-off not given, nearly all actives have AC50 up to about 27 µM;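 on AC50: cells exposed to compound for two days before readout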); details: JHH-DIPG-1 viability, CellTiter-Glo ATP luminescence
[10] = test system: Aerobactin synthetase IucA (Klebsiella pneumoniae); experiment: IucA aerobactin synthetase inhibitors, biochemical, Tocris library, absorbance (AID 1345561); details: purified IucA enzyme assay, absorbance (OD) read-out; stronger effect = lower value;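 tested at 8 µM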;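 further: 100% = enzyme without compound and 0% = no enzyme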
[11] = growth inhibition of DIPG glioma cells, dose response, cell-based, SU-DIPG-XVII, MIPE5.0, CellTiter-Glo, qHTS (AID 1347060; cut-off not given, nearly all actives have AC50 up to about 26 µM;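 on AC50: cells exposed to compound for 48 hours before viability readout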); details: SU-DIPG-XVII viability, CellTiter-Glo ATP luminescence
[12] = growth inhibition of DIPG glioma cells, dose response, cell-based, SU-DIPG-XIII, MIPE4.0, CellTiter-Glo, qHTS (AID 1347061; cut-off not given, nearly all actives have AC50 up to about 37 µM;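 further: cells exposed to compound for 48 hours before readout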); details: SU-DIPG-XIII viability, CellTiter-Glo ATP luminescence
[13] = growth inhibition of DIPG glioma cells, dose response, cell-based, SU-DIPG-IV, MIPE4.0, CellTiter-Glo, qHTS (AID 1347063; cut-off not given, nearly all actives have AC50 up to about 30 µM;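 further: compound exposure lasted 48 hours before the viability readout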); details: SU-DIPG-IV viability, CellTiter-Glo ATP luminescence
[14] = growth inhibition of DIPG glioma cells, dose response, cell-based, SU-DIPG-XIII, MIPE5.0, CellTiter-Glo, qHTS (AID 1347064; cut-off not given, nearly all actives have AC50 up to about 23 µM;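 on AC50: cells exposed to compound for 48 hours before the viability read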); details: SU-DIPG-XIII viability, CellTiter-Glo ATP luminescence
[15] = differential killing of epithelial or mesenchymal cells, primary screen, imaging, PC-3E GFP, TEM4-18 mCherry, co-culture (AID 1345086;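 active means compounds killing one labelled cell type while sparing the other, by normalised counts and ratio limits, not self-fluorescent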;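 on all read-outs here: cells exposed to compound for 72 h before imaging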;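 on red/green cell ratio (normalised): normalised mesenchymal count divided by normalised epithelial count so high means epithelial killing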); details: imaging cell counts, at 1 µM; for red/green cell ratio (normalised): actives lie on both sides, counts scaled to control wells, 1 = unselective
[16] = measured here: epithelial PC-3E GFP cell survival
[17] = measured here: mesenchymal TEM4-18 mCherry cell survival

Cc1nccn1CC1CCc2c(c3ccccc3n2C)C1=O (stereo not drawn)
inactive: insulin secretion stimulation [1] -1.6% | viability decrease [2] -7% | tube area decrease [3] 1.5% | GLP1 secretion stimulation [4] -1.9% | inhibition of viability [5] 24.8% | viability decrease (inhibition) [6] -3.2% | viability decrease (inhibition) [7] -8% | mean signal [8] 237 | outcome [9]

CN(CCCN1c2ccccc2CCc2ccccc21)CC(=O)c1ccc(Cl)cc1
inactive: insulin secretion stimulation [1] 10.9% | viability decrease [2] 6.7% | tube area decrease [3] 29.2% | GLP1 secretion stimulation [4] 4.6% | inhibition of viability [5] 33.2% | viability decrease (inhibition) [7] 39% | mean signal [8] 194 | remaining activity [10] 113%
active: viability decrease (inhibition) [6] 84.8%

NC(=O)OCC(COC(N)=O)c1ccccc1
inactive: insulin secretion stimulation [1] 0.3% | viability decrease [2] -7.4% | tube area decrease [3] -7.6% | GLP1 secretion stimulation [4] -3% | inhibition of viability [5] 4.1% | viability decrease (inhibition) [6] -7.2% | viability decrease (inhibition) [7] -12% | mean signal [8] 234 | remaining activity [10] 104% | outcome [11] | outcome [12] | outcome [9]

C[C@@H]1CN(CCCn2c3ccccc3c3ccccc32)C[C@H](C)N1
inactive: insulin secretion stimulation [1] 16.2% | mean signal [8] 203 | remaining activity [10] 123%
active: viability decrease [2] 97.5% | tube area decrease [3] 48.2% | GLP1 secretion stimulation [4] 20% | inhibition of viability [5] 107% | viability decrease (inhibition) [6] 128% | viability decrease (inhibition) [7] 82.7%

O=C1N(c2ccccc2)c2ccccc2C1(Cc1ccncc1)Cc1ccncc1
inactive: insulin secretion stimulation [1] 1.2% | viability decrease [2] -9.5% | tube area decrease [3] 17.6% | GLP1 secretion stimulation [4] 2.6% | inhibition of viability [5] -4.7% | viability decrease (inhibition) [6] 23.8% | viability decrease (inhibition) [7] -3.9% | mean signal [8] 247 | remaining activity [10] 110% | outcome [11] | outcome [12] | outcome [9] | outcome [13] | outcome [14]

NC1CCN(c2cccc(Cl)n2)CC1
inactive: insulin secretion stimulation [1] -0.7% | viability decrease [2] -6.2% | tube area decrease [3] 3.8% | GLP1 secretion stimulation [4] 3.8% | inhibition of viability [5] 14.7% | viability decrease (inhibition) [6] 28.7% | viability decrease (inhibition) [7] -9.7% | mean signal [8] 216 | remaining activity [10] 113%

CC(C)c1ccc2oc3nc(N)c(C(=O)O)cc3c(=O)c2c1
inactive: insulin secretion stimulation [1] 3.2% | viability decrease [2] 8.7% | tube area decrease [3] 0% | GLP1 secretion stimulation [4] 0.3% | inhibition of viability [5] -17% | viability decrease (inhibition) [6] 17.9% | viability decrease (inhibition) [7] -27.9% | mean signal [8] 242 | outcome [12] | outcome [9] | outcome [14]

COc1cccc2c1C(=O)c1c(O)c3c(c(O)c1C2=O)C[C@@](O)(C(=O)CO)C[C@@H]3O[C@H]1C[C@H](N)[C@H](O)[C@H](C)O1
inactive: insulin secretion stimulation [1] 4% | viability decrease [2] -114% | GLP1 secretion stimulation [4] 3% | inhibition of viability [5] 40.6% | mean signal [8] 234 | remaining activity [10] 110%
active: tube area decrease [3] 22.7% | viability decrease (inhibition) [6] 99.3% | viability decrease (inhibition) [7] 82.4% | AC50 [11] 235 nM | AC50 [9] 332 nM | AC50 [13] 418 nM | AC50 [14] 934 nM

COc1cc(C(=O)NS(=O)(=O)c2ccccc2C)ccc1Cc1cn(C)c2ccc(NC(=O)OC3CCCC3)cc12
inactive: insulin secretion stimulation [1] 3.85% | GLP1 secretion stimulation [4] 19.5% | mean signal [8] 223 | outcome [11]
active: viability decrease [2] 106% | tube area decrease [3] 44.5% | inhibition of viability [5] 106% | viability decrease (inhibition) [6] 120% | viability decrease (inhibition) [7] 98.2% | AC50 [13] 20900 nM

NC(CS)C(=O)O (stereo not drawn)
0.99: normalised cell number [15, 17]
1: normalised cell number [15, 16]
inactive: insulin secretion stimulation [1] -0.5% | viability decrease [2] -0.35% | tube area decrease [3] 3.4% | GLP1 secretion stimulation [4] -1.7% | inhibition of viability [5] 16.7% | viability decrease (inhibition) [6] 34.5% | viability decrease (inhibition) [7] 32.7% | red/green cell ratio (normalised) [15] 0.99

Cc1c(O)cccc1C(=O)N[C@@H](CSc1ccccc1)[C@H](O)CN1C[C@H]2CCCC[C@H]2C[C@H]1C(=O)NC(C)(C)C
inactive: insulin secretion stimulation [1] 2.3% | GLP1 secretion stimulation [4] 7.9% | mean signal [8] 243
active: viability decrease [2] 117% | tube area decrease [3] 67.1% | inhibition of viability [5] 124% | viability decrease (inhibition) [6] 158% | viability decrease (inhibition) [7] 100% | AC50 [9] 20900 nM | AC50 [13] 20900 nM

CN1[C@@H]2CC[C@H]1CC(OC(=O)c1c[nH]c3ccccc13)C2 (stereo partly drawn)
inactive: insulin secretion stimulation [1] 13.7% | viability decrease [2] 24.6% | tube area decrease [3] 16.9% | GLP1 secretion stimulation [4] -0.1% | viability decrease (inhibition) [7] 43.6% | mean signal [8] 271 | remaining activity [10] 107% | outcome [9] | outcome [13]
active: inhibition of viability [5] 57.8% | viability decrease (inhibition) [6] 51.8%

CN(CCOc1ccc(NS(C)(=O)=O)cc1)CCc1ccc(NS(C)(=O)=O)cc1
inactive: insulin secretion stimulation [1] 1.25% | viability decrease [2] 12.3% | GLP1 secretion stimulation [4] 0.3% | inhibition of viability [5] 11.9% | viability decrease (inhibition) [6] 13% | viability decrease (inhibition) [7] -6.9% | mean signal [8] 278 | outcome [11] | outcome [12] | outcome [9] | outcome [13]
active: tube area decrease [3] 3.3%

O=C(O)CSCC(=O)NC1CCSC1=O (stereo not drawn)
0.94: normalised cell number [15, 16]
1.17: normalised cell number [15, 17]
inactive: insulin secretion stimulation [1] -1.9% | viability decrease [2] -4% | tube area decrease [3] -2.7% | GLP1 secretion stimulation [4] -0.3% | inhibition of viability [5] 9% | viability decrease (inhibition) [6] 15.2% | viability decrease (inhibition) [7] -4.25% | red/green cell ratio (normalised) [15] 1.25 | outcome [11] | outcome [12] | outcome [9] | outcome [13]
